# BH1578 lux ind = inducers of Vibrio cholerae quorum light production without autoinducers, primary screen, BH1578 luxS cqsA deficient, single point; V. cholerae BH1578 lux reporter, luminescence, 6 h; activation, % at 18.7 µM; actives 0.16% (n = 350,000); AID 588436, 2011; in the data active means activation mostly above about 9.7%, no sharp cut-off; inconclusive means no clear call, values can overlap the other calls; inactive means mostly below about 3.7%
# MazEF act = activators of E. coli MazEF toxin-antitoxin RNase, primary screen, biochemical, fluorescence, uHTS | Endoribonuclease toxin MazF (Escherichia coli (strain K12)), P0AE70 | FAM/BHQ RNA-DNA oligo cleavage fluorescence, 5 h | activation, % at 20 µM | actives 0.32% (n = 350,000) | AID 504720, 2011; in the data active means activation above about 50%
# Anthrax LF prot = Bacillus anthracis LF protease inhibitors, primary screen, biochemical, multiplex microsphere, MLPCN library. multiplex microsphere protease cleavage assay. inhibition, % at 10 µM. actives 0.12% (n = 360,000). AID 588501, 2011; further: plate controls were buffer without enzyme for full effect and enzyme alone for no effect
# Bead autofluor = flagged as autofluorescent in microsphere protease counterscreen | compound autofluorescence counterscreen, microsphere flow cytometry; hits give high values | fluorescence intensity (concentration not given with the values) | actives 3.1% (n = 360,000) | AID 624483; in the data active means fluorescence intensity above about 16000; inconclusive means no clear call, values can overlap the other calls
# BoNT-A LC inh2 = BoNT/A light chain protease inhibitors, primary screen, biochemical, flow cytometry, MLPCN library; Botulinum neurotoxin type A light chain protease (Clostridium botulinum A str. ATCC 3502); multiplex microsphere protease substrate cleavage; inhibition, % at 10 µM; actives 0.17% (n = 360,000); AID 588499, 2011; further: plate controls were buffer without enzyme for full effect and enzyme alone for no effect
# BoNT F protease = BoNT/F light chain protease inhibitors, primary screen, biochemical, flow cytometry, MLPCN library; Botulinum neurotoxin type F light chain protease (Clostridium botulinum); AID 588497, 2011; actives 0.22% (n = 360,000); inhibition, % at 10 µM; Multiplex microsphere protease cleavage assay; in the data active means inhibition above about 35%, passing the limit was not always enough; inconclusive means no clear call, values can overlap the other calls; further: plate controls were buffer without enzyme for full effect and enzyme alone for no effect
# Numbers without * were called inactive; i = inactive; ? = inconclusive; / = not tested or not shown; + = active, no number. The list is not random: actives were taken first. Their share in the collection is about 3.9%. Unless noted, no stated cut-off is given here; in the data, active means inhibition above about 30%; inconclusive means no clear call, values can overlap the other calls; inactive means below that.
SMILES,BH1578 lux ind,MazEF act,Anthrax LF prot,Bead autofluor,BoNT-A LC inh2,BoNT F protease
O=C(O)CN1C(=O)S/C(=C\c2cccnc2)C1=O,-0.6,7.4,-2.8,4571,0.4,-1.4
CC(O)(Cc1ccccn1)Cc1ccccn1,0.9,8.2,-0.8,4317,-0.5,0.1
Cc1ccc(-n2ncc3c(=O)n(CC(N)=O)cnc32)cc1,0.5,2.1,-1.4,3511,4.8,-28.8
COCCn1c(SCc2nc3ccccc3c(=O)[nH]2)nnc1-c1ccncc1,-0.2,6.8,-1.9,16786*,?,-1.8
O=C(Nc1ccc2c(c1)OCCO2)C1CCN(S(=O)(=O)c2ccc3c(c2)OCCO3)CC1,-2.6,6.5,-0.9,21484*,2.3,-1.9
c1ccc(COc2ccc(CNCc3cccs3)cc2)cc1,-0.2,-3.6,-4.2,20591*,-1.7,-15.4
Cc1ccc(-c2csc(NC(=O)c3ccc4c(=O)n5c(nc4c3)CCCCC5)n2)cc1,0.7,-7.9,-1.4,1950,-0.5,1.1
CC(C)CCNC(=O)CN(CCN1CCOCC1)C(=O)Cn1nnc(-c2ccc(F)cc2)n1,1.8,-2.2,-1.4,22983*,-1.7,-1.2
CC(=O)NCCn1c(SCC(=O)NCc2ccco2)nc2ccccc2c1=O,i,4.2,-4.5,17328*,-1.6,-4.2
Cc1ccc(C)c(OCC(=O)Nc2nc3ccc([N+](=O)[O-])cc3s2)c1C,i,15.7,-0.9,22520*,?,-1.1
Cc1nc(NC(=O)COC(=O)C2CC3CCCC(C2)C3=O)c(Cl)cc1Cl (centres undefined),0.6,12.4,-2.9,3969,-0.6,-5.7
COc1ccc(C(=O)CSc2nnc(CCc3ccccc3)n2-c2ccccc2)cc1,-0.4,-4.1,-1.0,24111*,-1.9,-3.8
COc1ccc(-n2c(COc3cccc4cccnc34)nnc2SCC(=O)O)cc1,-0.3,-2.8,-3.3,4130,0.5,-4.1
O=C1Nc2ccccc2OC1CC(=O)N1CCOCC1 (centres undefined),-0.6,2.1,-7.0,5434,-1.0,-14.1
Fc1ccc(C2CC(c3ccco3)=NN2c2ccccc2)cc1 (centres undefined),i,-2.3,-1.4,3720,-0.3,-5.1
CC1(C)CC(=O)C2=C(C1)OC(N)=C(C#N)[C@@]21C(=O)N(CC(N)=O)c2ccccc21,-7.1,3.4,4.2,3515,0.4,-6.3
COc1ccc(NS(=O)(=O)c2cccc(C(=O)NNC(=O)CNC(=O)c3ccc(C)cc3)c2)cc1,i,1.6,6.0,5287,-1.0,6.3
CN1CCN(CCCNC(=O)CN2C(=O)COc3ccccc32)CC1,-0.1,0.7,4.8,3034,-3.5,-14.9
O=C(N1CCOCC1)N1[C@H](COCc2ccccc2)C=CS1(=O)=O,/,/,-4.7,4324,0.4,-8.7
Cc1cc(C)c(C)c(S(=O)(=O)N2CCNC(=O)C2)c1C,-1.3,12.4,0.7,2920,0.2,-4.4
COc1ccccc1N1CCN(C2CCCN(C(=O)CCc3ccccn3)C2)CC1 (centres undefined),0.6,-0.5,-1.3,6243,-5.1,-13.1
O=C(O)c1ccc2nc(-c3ccco3)c(-c3ccco3)nc2c1,-0.3,-5.2,-2.1,2572,-1.4,-1.3
CCCn1c2ccccc2c2cnn(CC(=O)NC3CCCCC3)c(=O)c21,i,-26.8,-1.7,4388,-1.2,1.3
CCOC(=O)c1ccc2c(c1)N(Cc1ccccc1C)C(=O)c1ccccc1S2=O (centres undefined),i,-2.9,-1.5,22107*,-5.6,-8.4
CCC(Sc1ncccc1C(=O)OC(C)C)C(=O)NCc1ccco1 (centres undefined),i,2.4,-0.1,7901,0.8,5.1
SMILES,BH1578 lux ind,MazEF act,Anthrax LF prot,Bead autofluor,BoNT-A LC inh2,BoNT F protease
Cc1noc(C)c1C(=O)N1CCN(CCc2ccccc2)CC1,i,10.9,-1.3,24658*,?,-6.4
COc1ccccc1C(=O)NCCn1cc(SCC(=O)Nc2cc(C)on2)c2ccccc21,3.0,3.2,-3.7,16999*,?,-2.0
COc1ccc(C)cc1S(=O)(=O)N(CC(=O)NCc1ccc(Cl)cc1)Cc1ccccc1,i,-6.5,0.0,22998*,-0.7,-2.3
COc1ccccc1Cc1noc(COc2cccc(C)c2C)n1,-3.6,-11.6,-1.2,16962*,-1.8,-10.1
O=[N+]([O-])c1ccc(NN=Cc2ccc3c(c2)OCO3)nc1,-1.0,105.7*,-9.9,4225,-0.8,-4.7
Cc1ccc(CNC(=O)CN2C(=O)COc3ccc(C)cc32)cc1,-5.3,8.6,-4.5,19416*,0.9,0.6
CN(C)C(=O)C1Cc2ccccc2CN1S(=O)(=O)c1cccs1 (centres undefined),-0.3,11.0,-2.0,2157,-0.5,0.0
COc1ccc(-c2ccc(N3C(c4ccsc4)=Cc4ccc(F)cc4C3c3c[nH]c4ccccc34)cc2)cc1 (centres undefined),/,/,0.9,5847,2.6,-3.5
CC(=O)c1cnc2nc(C(F)(F)F)nn2c1C,-7.2,80.0*,-1.7,2708,-0.6,-4.5
COc1ccccc1Oc1coc2cc(OC(=O)N3CCOCC3)ccc2c1=O,i,7.7,4.7,22043*,2.6,2.5
CCOC(=O)c1sc2c(c1C)c(=O)c(C(=O)OCC)cn2CC,0.6,8.7,-3.7,19706*,1.1,3.9
CC(C)CN1C(=O)c2ccc(NC(=O)c3ccco3)cc2C1=O,i,3.1,-6.5,4241,-1.9,1.6
Cc1oc2cc3oc(=O)c(CCC(=O)N(C)CC(=O)O)c(C)c3cc2c1C,-0.9,4.6,4.2,2917,2.8,30.6
O=C(Nc1ccc(N2CCN(C(=O)c3cccs3)CC2)c(Cl)c1)c1ccco1,i,-7.1,-3.2,16928*,-2.8,-6.9
O=C1C(=O)N(Cc2cccnc2)C(c2cccc([N+](=O)[O-])c2)/C1=C(/O)c1ccc2c(c1)OCO2 (centres undefined),-0.4,-7.3,2.3,6025,-1.2,-3.0
O=C(C1CCN(S(=O)(=O)c2ccccc2)CC1)N1CCOCC1,-0.2,7.5,-1.8,16459*,?,-2.4
Cc1cc(NC(=O)CSc2ccc(Cl)cc2)no1,i,-4.5,-0.6,22791*,2.0,1.6
COc1cc(CNc2ncc(-c3ccc(Cl)cc3)n2C)cc(OC)c1OC,-0.3,-3.5,-4.5,3916,-2.6,-7.4
Cc1onc(-c2c(F)cccc2Cl)c1C(=O)Nc1nc2c(s1)CCCC2,-2.6,-14.5,-10.1,15295,?,6.0
CCCc1nc(C)cc(N2CCN(c3ccccc3)CC2)n1,i,-10.0,-15.5,3421,0.1,-15.4
O=C(O)c1cn(-c2ccccc2)nc1-c1ccncc1,2.1,-1.4,1.0,4743,-0.1,-8.6

# Bioassay records: PubChem, several laboratories
